The results in this text go back to PubChem BioAssay (EPA / NIEHS).

The AC50 is the concentration at which the activity in the assay is half-maximal.

Active and inactive are the calls of the source. How the source made its calls: active means hit-call score of the fitted dose curve at least 0.9, where 1 is the maximum; inactive means score below 0.9.

Read-out in the first assay: catalase (CAT), CAT (gene 847)
Put plainly: LTEA_HepaRG_CAT: Life Technologies and Expression Analysis (LTEA) Assay for catalase (CAT) using HepaRG (AID 2283452).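 On AC50: TaqMan qRT-PCR signal normalized to ACTB GAPDH and POLR2A housekeeping genes.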 To be noted: mRNA level, 48 h; actives raise or lower the signal. In a few lines: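 HepaRG cells in serum-free induction medium, 0.5% DMSO vehicle, exposed 48 h in duplicate over 8 half-log concentrations from 100 uM. CAT mRNA measured by qRT-PCR, normalized to ACTB, GAPDH, POLR2A; bidirectional fit versus DMSO.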
`CCOC(=O)COc1cc(-n2ncc(C(F)(F)F)c(C)c2=O)c(F)cc1Cl`: the compound was called inactive.

As for `Oc1ccc(C(c2ccc(O)cc2)C(Cl)(Cl)Cl)cc1`, the AC50 was 88.8 µM (active).

In the case of `c1ccc(Nc2ccccc2)cc1`, the compound was classed as inactive.

For `CCCOC(=O)c1ccc(C(=O)OCCC)nc1`, the compound was classed as inactive.

Consider `CCCCC(CC)COC(=O)c1ccccc1C(=O)O` (stereo not given), for which the result was inactive.

Turning to `CCSC(=O)N(CC(C)C)CC(C)C`, the compound was classed as inactive.

Consider `CCCCOC(=O)C(C)Oc1ccc(Oc2ccc(C(F)(F)F)cn2)cc1` (stereo not given), for which the compound was called inactive.

Take `CCOC(=O)C(C)Oc1ccc(Oc2cnc3cc(Cl)ccc3n2)cc1` (stereo not given): the result was inactive.

Read-out in the next assay: flavin-containing dimethylaniline monooxygenases 3 (FMO3), FMO3 (gene 2328)
Put plainly: LTEA_HepaRG_FMO3: Life Technologies and Expression Analysis (LTEA) Assay for flavin-containing dimethylaniline monooxygenases 3 (FMO3) using HepaRG (AID 2283453).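 On AC50: differentiated human HepaRG liver cells in serum-free induction medium; FMO3 transcript by TaqMan qRT-PCR normalized to ACTB GAPDH and POLR2A.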 The following applies: mRNA level, 48 h; actives raise or lower the signal. In a few lines: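 FMO3 transcript quantified by TaqMan qRT-PCR against three housekeeping genes after 48 h chemical exposure of HepaRG cells. Eight-point half-log series, top 100 uM, 0.5% DMSO vehicle; phenobarbital 1mM induction control; up- or down-regulation fitted.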
`CCOC(=O)c1ccc(O)cc1`: the outcome was inactive.

In the case of `CCCN(CCC)c1c([N+](=O)[O-])cc(C(F)(F)F)c(N)c1[N+](=O)[O-]`, the outcome was inactive.

On to `O=C(c1ccccc1)C1CCCCC1`, for which the result was inactive.

For `C=CCOC(Cn1ccnc1)c1ccc(Cl)cc1Cl` (stereo not given), the half-maximal activity concentration (AC50) was 35.3 µM (active).

In the case of `CC(C)CCCCCCc1ccc(O)cc1`, the result was inactive.

Turning to `COCCO`, the result was inactive.

On to `N[C@@H](Cc1cc(I)c(Oc2ccc(O)c(I)c2)c(I)c1)C(=O)O`, for which the AC50 is 40 µM (active).

Consider `COc1c(Cl)ccc(Cl)c1C(=O)O`, for which the outcome was inactive.

In the case of `CCC(C)OC(=O)N1CCCCC1CCO` (stereo not given), the call was inactive.

Take `CC(C)(C)[C@@H](O)[C@@H](Cc1ccc(Cl)cc1)n1cncn1`: the call was inactive.

As to `O=C(O)C1(C(=O)Nc2ccc(Cl)cc2Cl)CC1`, the AC50 was 67 µM (active).

With `OB(O)O`, the compound was called inactive.

`CC(=O)[C@H]1CC[C@H]2[C@@H]3CCC4=CC(=O)CC[C@]4(C)[C@H]3CC[C@]12C`: the AC50 was 34.1 µM (active).

As for `CCCCC(CC)CN1C(=O)C2C3C=CC(C3)C2C1=O` (stereo not given), the AC50 was 78.7 µM (active).

Turning to `CCN(Cc1c(F)cccc1Cl)c1c([N+](=O)[O-])cc(C(F)(F)F)cc1[N+](=O)[O-]`, the AC50 was 50 µM (active).

Take `C[C@]12C[C@H](O)[C@H]3[C@@H](CCC4=CC(=O)CC[C@@]43C)[C@@H]1CC[C@@H]2C(=O)CO`: the compound was classed as inactive.

For `C#CCOC(=O)[C@@H](C)Oc1ccc(Oc2ncc(Cl)cc2F)cc1`, the compound was called inactive.

`Cc1nn(C)c(Oc2ccccc2)c1C=NOCc1ccc(C(=O)OC(C)(C)C)cc1`: the AC50 was 2.87 µM (active).

On to `CCOC(=O)C(C)Oc1ccc(Oc2nc3ccc(Cl)cc3o2)cc1` (stereo not given), for which the outcome was inactive.

As for `CCOC(=O)COc1cc(-n2ncc(C(F)(F)F)c(C)c2=O)c(F)cc1Cl`, the compound was called inactive.

For `Oc1ccc(C(c2ccc(O)cc2)C(Cl)(Cl)Cl)cc1`, the concentration at half-maximal activity (AC50) was 94 µM (active).

With `c1ccc(Nc2ccccc2)cc1`, the compound was called inactive.

Turning to `CCCOC(=O)c1ccc(C(=O)OCCC)nc1`, the result was inactive.

For `CCCCC(CC)COC(=O)c1ccccc1C(=O)O` (stereo not given), the outcome was inactive.

With `CCSC(=O)N(CC(C)C)CC(C)C`, the result was inactive.

Take `CCCCOC(=O)C(C)Oc1ccc(Oc2ccc(C(F)(F)F)cn2)cc1` (stereo not given): the compound was classed as inactive.

`CCOC(=O)C(C)Oc1ccc(Oc2cnc3cc(Cl)ccc3n2)cc1` (stereo not given): the AC50 was 14 µM (active).
